Measured values reported in PubChem BioAssay (NCATS).
Results filed as inconclusive are left out. Activity calls are given as the source filed them. Unless noted, the call rests on the fitted dose curve; in most records, active means well fitted curve in the direction sought with a large enough effect; inconclusive means small, poorly fitted or top-dose-only effect, or another doubt; inactive means no such curve, though single readings can be large; an effect the other way counts as inactive or inconclusive.

How the values were obtained:
[1] = qHTS assay for measurement of the activity of small molecule inhibitors on Zika virus induced Caspase-3 activity in human iPSC derived neural progenitor cells (hNPCs) (AID 1224857); further: % of control where 0% means no effect; nearly all actives have a fitted effect of over 65% in size
How it was run: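 After overnight (16–20 h) culture at 350 cells/well, hNPCs get compound, then ZIKV 2 FFU/cell one hour later. Six hours on, Caspase-Glo 3/7 is added and luminescence measured.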

[2] = qHTS assay for measurement of the activity of small molecule inhibitors on Zika virus induced Caspase-3 activity in human astrocytoma cells (AID 1224859);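 further: plate controls were ZIKV-infected untreated cells for no effect and uninfected cells for full effect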
How it was run: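 Inhibition of Zika-induced caspase-3/7 activity: SNB-19 cells, 1 h compound pretreatment, ZIKV 2 FFU/cell for 6 h at 37 C, Caspase-Glo luminescence read-out.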

[3] = NS1 protein of Zika virus - qHTS assay to identify small molecule inhibitors in human HEK 293 cells (AID 1347053);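 further: plate controls were infected untreated cells for no effect and uninfected cells for full effect; nearly all actives have a fitted effect of over 55% in size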
How it was run: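 Compound-treated (1 h pre-infection) HEK 293 cells infected with ZIKV MR766, MOI = 0.5; after 24 h at 37 C, NS1 read by TR-FRET; data normalized to uninfected and infected controls.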

[4] = qHTS of pediatric cancer cell lines to identify multiple opportunities for drug repurposing: Primary screen for TC32 cells (AID 1347089); further: on the % scale 0 is the no-effect control and ±100 the full control effect; nearly all actives have a fitted effect of over 60% in size
How it was run: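 A viability screen of TC32 cells was run over 48 h, with primary MIPE doses spanning 0.78 nM–46 µM and NPC doses 0.59 nM–46 µM. ATP luminescence (CellTiter-Glo) served as the read-out.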

[5] = qHTS of pediatric cancer cell lines to identify multiple opportunities for drug repurposing: Primary screen for DAOY cells (AID 1347090);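 further: plate controls were DMSO for no effect and bortezomib for full effect; nearly all actives have a fitted effect of over 55% in size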
How it was run: (§1)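 Viability measured as metabolically active cells via CellTiter-Glo luminescence following 48 hours of compound exposure, 11-point dilutions in confirmatory testing. 500-1,000 cells/well plated 5 hours before dosing; controls were DMSO and 2.3 µM bortezomib.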

[6] = qHTS of pediatric cancer cell lines to identify multiple opportunities for drug repurposing: Primary screen for A673 cells (AID 1347092); further: on the % scale 0 is the no-effect control and ±100 the full control effect; nearly all actives have a fitted effect of over 45% in size
How it was run: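 Titration-based qHTS on A673 cells: MIPE compounds spanned 11 points (0.78 nM to 46 µM final), NPC compounds 8 points (0.59 nM to 46 µM final). Viability after 48 h was measured by ATP luminescence.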

[7] = qHTS of pediatric cancer cell lines to identify multiple opportunities for drug repurposing: Primary screen for SJ-GBM2 cells (AID 1347091); further: potency means the concentration at half of the fitted maximal effect;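 on activity change, negative = cytotoxic: plate controls were DMSO neutral control for no effect and bortezomib for full effect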
How it was run: as §1

[8] = qHTS profiling of the MIPE4 collection as inhibitors of Plasmodium falciparum (3D7) proliferation (AID 743344; call rule not given here;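 further: scaled between DMSO vehicle wells and 0.29 µM artemisinin as full inhibition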); conditions: P. falciparum 3D7 in erythrocytes, SYBR Green DNA fluorescence, 72 h; at 28.5 µM (top of the series) unless noted
How it was run: (§2)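 Parasite DNA was quantified by SYBR Green I fluorescence (ex 485, em 535 nm) after overnight lysis in saponin/Triton buffer at room temperature. Cultures at 0.3% parasitemia and 2.5% hematocrit were first exposed to compound for 72 h at 37 C; signals were normalised to artemisinin (0.29 uM) and vehicle wells.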

[9] = qHTS profiling of the MIPE4 collection as inhibitors of Plasmodium falciparum (DD2) proliferation (AID 743345; call rule not given here); conditions: P. falciparum Dd2 in erythrocytes, SYBR Green DNA, 72 h; at 28.5 µM (top of the series) unless noted
How it was run: as §2

[10] = qHTS profiling of the MIPE4 collection as inhibitors of Plasmodium falciparum (DD2) proliferation (Rep 2) (AID 743346; call rule not given here); conditions: P. falciparum Dd2 in erythrocytes, SYBR Green DNA, 72 h; at 28.5 µM (top of the series) unless noted
How it was run: as §2

[11] = qHTS profiling of the MIPE4 collection as inhibitors of Plasmodium falciparum (HB3) proliferation (AID 743347; call rule not given here;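 further: plate controls were DMSO vehicle wells for no effect and artemisinin wells for full effect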); conditions: P. falciparum HB3 in erythrocytes, SYBR Green DNA, 72 h; at 28.5 µM (top of the series) unless noted
How it was run: as §2

O=C(O)C1CCC1
inactive: Potency [1] | outcome [2] | Potency [3] | Potency [4] | Potency [5] | Potency [6]

CC(=O)[C@@]1(O)CC[C@H]2[C@@H]3C[C@H](C)C4=CC(=O)CC[C@]4(C)[C@H]3CC[C@@]21C
inactive: Potency [1] | outcome [2] | Potency [3] | Potency [4] | Potency [7] | Potency [6]

OC1(c2ccccc2)CCNCC1
inactive: Potency [1] | outcome [2] | Potency [3] | Potency [4] | Potency [5] | Potency [7] | Potency [6]

CN1N=C(C(N)=O)CCC1=O
inactive: Potency [1] | outcome [2] | Potency [3] | Potency [4] | Potency [5] | Potency [6]

CC1(C)O[C@@H]2C[C@H]3[C@@H]4C[C@H](F)C5=CC(=O)C=C[C@]5(C)[C@@]4(F)[C@@H](O)C[C@]3(C)[C@]2(C(=O)CO)O1
inactive: Potency [1] | outcome [2] | Potency [3] | Potency [4] | Potency [5] | Potency [6]

Nc1ccc(C(=O)N2CC3CC(CN(Cc4ccccc4)C3)C2)cc1
inactive: Potency [1] | outcome [2] | Potency [3] | Potency [4] | Potency [5] | Potency [6]

CCOC(=O)NNc1nncc2ccccc12
inactive: Potency [1] | outcome [2] | Potency [3] | Potency [4] | Potency [5] | Potency [6]

O=C(NN1CCCC1)NS(=O)(=O)c1ccc(Cl)cc1
inactive: Potency [1] | outcome [2] | Potency [3] | Potency [4] | Potency [7] | Potency [6]

Cc1[nH]cnc1-c1ccc(Cl)cc1
inactive: Potency [1] | outcome [2] | Potency [3] | Potency [4] | Potency [5] | Potency [6]

CCOC(=O)c1cc(=O)c2c(OCC(COc3cccc4oc(C(=O)OCC)cc(=O)c34)OC(=O)[C@@H](N)CCCCN)cccc2o1
inactive: Potency [1] | outcome [2] | Potency [3] | Potency [4] | Potency [7] | Potency [6]

C[C@@H](O[C@H]1OCCN(Cc2n[nH]c(=O)[nH]2)[C@H]1c1ccc(F)cc1)c1cc(C(F)(F)F)cc(C(F)(F)F)c1
inactive: Potency [1] | outcome [2] | Potency [3] | Potency [4]
active: Potency [7] 21.1 µM

Cn1cc(S(C)=O)c(=O)c2ccc(F)cc21 (stereo unspecified)
inactive: Potency [1] | outcome [2] | Potency [3] | Potency [4] | Potency [7] | Potency [6]

CC(C)C(=O)Nc1cccc(C2CN3CCSC3=N2)c1 (stereo unspecified)
inactive: Potency [1] | outcome [2] | Potency [3] | Potency [4] | Potency [5] | Potency [6]

CC[N+]1(CC)CCC(=C(c2ccccc2)c2ccccc2)C1C (stereo unspecified)
inactive: Potency [1] | outcome [2] | Potency [3] | Potency [4] | Potency [5] | Potency [6]

COC(=O)/C=C\C(=O)OC
inactive: Potency [1] | outcome [2] | Potency [3] | Potency [4] | Potency [7]

O=C1NC(c2ccccc2)(c2ccccc2)C(=O)N1COP(=O)(O)O
inactive: Potency [1] | outcome [2] | Potency [3] | Potency [4] | Potency [7] | Potency [6]

CCCc1ccc(OCC(=O)N2CCN(C(=O)COc3ccc(CCC)cc3OC)CC2)c(OC)c1
inactive: Potency [1] | outcome [2] | Potency [3] | Potency [4] | Potency [5] | Potency [6]

C/C(=N/NC(=O)c1ccncc1)C(=O)O
inactive: Potency [1] | outcome [2] | Potency [3] | Potency [4] | Potency [5] | Potency [7] | Potency [6]

Cc1nc2n(c(=O)c1CCN1CCC(C(=O)c3ccc(F)cc3)CC1)CCS2
inactive: Potency [1] | outcome [2] | Potency [3] | Potency [4] | Potency [5] | Potency [6]

Cc1ccccc1C(=O)N1CC/C(=N\OS(=O)(=O)O)c2ccc(Cl)cc21
inactive: Potency [1] | outcome [2] | Potency [3] | Potency [4] | Potency [5] | Potency [6]

CCS(=O)(=O)c1ccc(OC)c(C(=O)OC)c1
inactive: Potency [1] | outcome [2] | Potency [3] | Potency [4] | Potency [7]

CN(C)CCN1CCN(c2cccc(Cl)c2)C1=O
inactive: Potency [1] | outcome [2] | Potency [3] | Potency [4] | Potency [5] | Potency [7] | Potency [6]

COc1ccc(OC(=O)N(CC(=O)O)Cc2ccc(OCCc3nc(-c4ccccc4)oc3C)cc2)cc1
inactive: Potency [1] | outcome [2] | Potency [3] | Potency [4] | Potency [5] | Potency [6]

O=C(Oc1ccccc1)c1ccccc1O
inactive: Potency [1] | outcome [2] | Potency [3] | Potency [4] | Potency [5] | Potency [6]

NCC[C@H](O)C(=O)N[C@@H]1C[C@H](N)[C@@H](O[C@H]2O[C@H](CN)[C@@H](O)[C@H](O)[C@@H]2O)[C@H](O)[C@@H]1O[C@H]1O[C@H](CO)[C@@H](O)[C@H](N)[C@@H]1O
inactive: activity change, negative = inhibition [1] -1.8% [at 0.568 µM] | activity change, negative = inhibition [2] 13.4% [at 0.568 µM] | activity change, negative = inhibition [3] -0.409% [at 0.593 µM] | activity change, negative = cytotoxic [4] 10.2% [at 0.594 µM] | activity change, negative = cytotoxic [5] 11.4% [at 0.597 µM] | activity change, negative = cytotoxic [7] 26.2% [at 0.597 µM] | activity change, negative = cytotoxic [6] -3.3% [at 0.597 µM]
89.8% [at 0.217 µM]: parasite growth remaining, % of DMSO control (lower = more inhibition) [9]
94.3% [at 0.217 µM]: growth, % of control [11]
163% [at 0.217 µM]: parasite growth, % of control (lower = inhibition) [10]
98% [at 0.217 µM]: parasite growth, % of DMSO control [8]

C[C@H]1C[C@H](O)c2ccsc2S1(=O)=O
inactive: Potency [1] | outcome [2] | Potency [3] | Potency [4] | Potency [7] | Potency [6]

CCOC(=O)N1CCC(n2c(=O)[nH]c3cc(Cl)ccc32)CC1
inactive: Potency [1] | outcome [2] | Potency [3] | Potency [4] | Potency [7]
